# This is a sample that favours compounds with a hit; in the whole collection about 4.6% have one here.
# tim10-1 inh = growth inhibitors of tim10-1 mutant yeast | S. cerevisiae tim10-1 ts strain growth, BacTiter-Glo, 24 h | inhibition, % at 20 µM | 2.2% of 330,000 active | AID 463190;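 active means inhibition of at least 40%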;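 further: mutant grown at 25 °C; 0% = DMSO wells with yeast and 100% = wells holding no yeast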
# PfHsp90 set2 = growth inhibition of yeast expressing Plasmodium Hsp90. S. cerevisiae expressing PfHsp90, BacTiter-Glo ATP, 48 h; yeast lacking PDR1 and PDR3 efflux regulators. inhibition, % at 9.4 µM. 0.32% of 310,000 active. AID 504621;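 active means every replicate shows inhibition above about 80%, whatever the replicate mean, limit read from the data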;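 further: 0% = DMSO neutral controls and 100% = 20 µM radicicol positive controls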
# SKKanGAS inh = inhibitors of SKKanGAS S. pyogenes growth in kanamycin (SK-promoter or general growth effect); BacTiter-Glo, 6 h; inhibition, % at 7.5 µM; 1.3% of 300,000 active;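 active means mean replicate score, as percent of positive control median, at least 50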;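 further: strain carries kanamycin resistance gene driven by streptokinase promoter and grows in 40 µg/ml kanamycin; loss of luminescence reflects streptokinase promoter inhibition or plain growth inhibition; 0% = median of DMSO wells and 100% = positive control at its reference dose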
# V-ATPase pH = alters yeast V-ATPase proton transport | response, % at 10 µM | S. cerevisiae, pHLuorin cytosolic pH fluorescence | 0.37% of 350,000 active | AID 504577; in the data active means response mostly above about 7.3%, no sharp cut-off; inactive means mostly below about 5.4%; further: actives read high
# TIM10 inh = growth inhibitors of TIM10 yeast strain. S. cerevisiae TIM10 strain growth, BacTiter-Glo luminescence, 24 h. inhibition, % at 10 µM. 1.4% of 330,000 active. AID 463195;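 active means inhibition of 40% or more at the single tested concentration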;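 further: wild-type TIM10 isogenic control strain grown at permissive 25 °C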
# tim23-1 inh = inhibits growth of tim23-1 mutant yeast. S. cerevisiae tim23-1 growth, BacTiter-Glo luminescence, 24 h. inhibition, % at 20 µM. 1.3% of 330,000 active;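 active means growth inhibition of the mutant yeast at or above 50%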;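 further: temperature-sensitive mutant grown at 25 °C; plate controls were DMSO-treated mutant yeast for no effect and medium wells lacking yeast for full effect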
# tim10-1 conf = tim10-1 yeast growth inhibition, confirmed. shares compounds with tim10-1 inh. S. cerevisiae tim10-1 ts strain growth, BacTiter-Glo, 24 h. inhibition, % at 20 µM. 56% of 7,400 active. AID 463213;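 active means inhibition of yeast growth at or above a set limit in either of two repeat tests at 20 µM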;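 further: tim10-1 mutant grown at permissive 25 °C to find synthetic lethal compounds; 0% = DMSO yeast wells and 100% = medium wells without yeast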
# * marks the source's active call; other numbers are inactive results; x = not tested or not shown.
SMILES,tim10-1 inh,PfHsp90 set2,SKKanGAS inh,V-ATPase pH,TIM10 inh,tim23-1 inh,tim10-1 conf
COc1ccc(CCNC(=O)NC23CC4CC(CC(C4)C2)C3)cc1OC,18.6,x,1.5,-2.6,14.7,22.7,x
CCOC(=O)C1(S(=O)(=O)c2ccccc2)CCN(Cc2ccc(Cl)cc2)CC1,48.1*,22.9,-0.1,-2.0,24.2,43.3,20.1
O=C(CCc1ccccc1)C(=O)N1CCCC(C(=O)c2cccc(Cl)c2)C1 (stereo not drawn),40.0*,-20.6,-8.4,1.1,25.1,22.9,27.8
CC(C)(C)n1nnnc1C(c1cccs1)N1CCCc2ccccc21 (stereo not drawn),42.6*,-21.2,0.3,-1.5,27.3,47.9,38.5*
Cc1ccc2sc(N(CCN(C)C)C(=O)c3ccc(S(=O)(=O)N4CC(C)OC(C)C4)cc3)nc2c1C (stereo not drawn),40.3*,-29.9,0.9,0.5,28.6,26.5,24.1
N#Cc1ccccc1NC(=O)CSc1nnc(-c2ccccc2O)n1-c1ccccc1,41.8*,x,6.4,0.0,12.1,22.7,16.1
CCN(CC)S(=O)(=O)c1cccc(C(=O)OCC(=O)c2ccc3c(c2)OCCO3)c1,33.1,7.1,3.4,0.9,10.1,30.1,x
C/C(=N/NC(=O)c1ccc(Br)o1)c1cccc(NC(=O)c2ccc(C)o2)c1,44.2*,11.3,-0.2,2.4,15.8,36.9,17.7
CCN1CCN(CCNC(=O)c2ccc(/C=C3/Sc4ccccc4N(Cc4cccc(Cl)c4)C3=O)cc2)CC1,30.1,33.8,28.3,4.5,-0.7,47.4,x
CCOc1ccc(-n2c(C)nc3cc(C(=O)NCc4ccc5c(c4)OCO5)ccc32)cc1,47.2*,9.3,3.6,-1.9,8.1,37.5,34.6*
O=C(Cc1ncc(C(F)(F)F)cc1Cl)N1CCN(c2cccc(Cl)c2)CC1,42.8*,-2.7,-2.0,6.5,0.1,7.2,9.2
CCCCc1nc(SCC(=O)N2CCCCC2)c2c(=O)n(C)c(=O)n(C)c2n1,-2.0,x,3.2,3.9,-27.4,26.0,x
CC(=O)c1ccc2c(c1)N(CCCN1CCC(CCO)CC1)c1ccccc1S2,-11.1,-4.4,x,-6.0,8.6,-32.0,x
Cc1cccc(-n2c(-c3csc(C)c3)n[nH]c2=S)c1,40.5*,5.4,-1.5,8.9,7.1,19.1,13.7
O=C(N=Nc1ccc(NOC(=O)c2ccccc2Br)cc1)c1ccccc1O,49.6*,x,41.4,x,19.9,44.1,37.0*
CCOC(=O)C1=C(N)Oc2cc(O)ccc2C1c1ccc(C)cc1 (stereo not drawn),16.2,-0.7,15.5,-0.4,7.0,23.0,x
COc1ccc2c(O)c(-c3c(C)cc(C)cc3C)c(=O)[nH]c2c1,-19.6,-5.6,-1.4,-2.1,-8.8,9.1,x
Cc1ccc(CSCCNC(=O)CSCc2ccc([N+](=O)[O-])cc2)cc1,41.6*,x,-8.1,-1.5,14.1,32.8,29.1
Cc1cc(C)c2c(-n3cccc3)c(C(=O)NNS(=O)(=O)c3ccccc3)sc2n1,34.5,x,20.4,-1.8,28.9,34.2,x
C/C(=N\NC(=O)CNc1cccc(C)c1)c1ccc(Br)s1,40.3*,23.6,-5.4,-0.8,33.8,40.2,22.2
N#C/C(=N\Nc1ccccc1)C(N)=S,15.8,6.6,43.4,1.0,18.7,22.9,x
CN(C)CCCN1c2ccccc2Sc2ccc(Cl)cc21,37.3,-7.1,5.6,2.5,18.6,-6.3,x
O=C(COC(=O)c1ccccc1C(=O)c1ccccc1)Nc1ccc(SC(F)F)cc1,41.1*,-26.5,0.2,4.0,39.7,39.4,31.2*
O=S(=O)(/C=C/c1ccccc1)n1cnc2ccccc21,44.4*,-0.7,-2.2,-3.0,37.6,29.0,32.3*
O=C(O)c1ccccc1-c1nc2ccccc2[nH]1,7.0,6.8,-2.8,-0.6,1.9,3.7,x
SMILES,tim10-1 inh,PfHsp90 set2,SKKanGAS inh,V-ATPase pH,TIM10 inh,tim23-1 inh,tim10-1 conf
Cc1noc(C)c1S(=O)(=O)N(C)CC(=O)Nc1ccc(F)cc1,-11.2,-8.3,-3.4,1.8,-14.1,-14.7,x
COCCn1c(-c2ccc(OC)cc2)cnc1SCC(=O)Nc1cccc2ccccc12,44.8*,2.6,-8.2,3.3,-8.8,25.7,9.3
O=C(Nc1nc(-c2ccccn2)cs1)c1ccc(Cl)s1,51.1*,65.6,101.8*,-5.2,-0.4,35.2,30.4
COc1ccc(C(C#N)Nc2ccccc2)cc1 (stereo not drawn),7.8,x,-14.7,x,3.5,-7.3,x
COc1cccc(-c2nnc(SCN3C(=O)c4ccccc4C3=O)n2C)c1,41.6*,13.3,-0.1,2.6,35.3,31.9,33.0*
COc1ccccc1N1CCN(C(=O)c2oc3cc(C)cc(C)c3c2C)CC1,44.9*,-6.4,10.1,-1.1,28.0,30.5,27.5
NC1CCN(c2cccc(Cl)n2)CC1,-0.6,x,-2.8,x,2.1,4.0,x
COc1ccc(CCNC(=O)C2CCC(C(C)(C)C)CC2)cc1OC (stereo not drawn),25.8,-22.9,-24.2,0.8,-2.5,33.3,x
CC(/C=N/NC(=O)c1ccncc1)=C\c1ccc(C(C)C)cc1,9.0,2.2,-0.1,0.4,-25.2,-5.1,x
Cc1cc(NCCCn2ccnc2)n2ncc(-c3ccc(Cl)cc3)c2n1,40.9*,-4.4,-3.2,2.0,25.1,35.5,21.0
Cc1ccccc1CN1CCN(c2nc3ccccc3s2)CC1,41.5*,-0.9,18.7,-1.7,5.2,40.3,23.8
COc1cccc(CN2CCN(S(=O)(=O)c3ccc(Br)cc3)CC2)c1,17.3,x,-16.9,2.4,3.6,20.9,x
S=C(NCCNC(=S)Nc1ccccc1)Nc1ccccc1,17.6,8.8,-0.3,-0.8,-0.8,-6.2,x
C=CCn1c(SCc2ccc(C#N)cc2)nnc1-c1ccc(C)cc1,44.4*,x,-2.6,-0.6,17.3,35.8,28.1
CC(=O)Nc1ccc(S(=O)(=O)Nc2ccccc2C(=O)N2CCCCC2)cc1,11.9,33.0,-2.2,4.3,-5.5,10.3,x
Brc1ccc(-c2nnc3sc(CN4CCc5ccccc5C4)cn23)cc1,x,15.2,x,-3.5,x,x,x
CC(C)N(C)CCOC(=O)C1COc2ccccc2O1 (stereo not drawn),10.6,27.4,-8.7,-0.5,6.5,12.1,x
Cc1cc(C)c2nc(N(CCN(C)C)C(=O)c3ccc(S(=O)(=O)N(C)CC4CCCO4)cc3)sc2c1 (stereo not drawn),42.1*,-27.5,1.7,6.6,14.9,21.6,3.1
COc1ccc(/C=C/C(=O)c2cc(F)ccc2OC(=O)c2ccccc2C)cc1OC,41.4*,-15.0,-15.4,0.0,20.4,29.8,20.0
CCOc1ccc(NC(=O)c2cc3ccccc3cc2OC)cc1,7.6,13.5,-1.0,-2.3,0.7,14.4,x
CCCn1cnc2c(sc3nc4c(cc32)CSC(C)(C)C4)c1=O,41.1*,-29.8,-8.8,3.5,32.0,28.6,7.5
